Here are results for 99 compounds from PubChem BioAssay AID1851 (National Center for Advancing Translational Sciences (NCATS), 2009).

The campaign covered roughly 16,000 compounds. About 5,800 (36%) were called active. Inconclusive results (about 23%) are left out. The list shows a part of the results. Unmarked numbers belong to inactive results. Calls come from the whole dose curve; as a rule, active = well fitted curve in the direction sought with a large enough effect; inconclusive = small, poorly fitted or top-dose-only effect, or effect the other way; inactive = no such curve, though single readings can be large or run the other way.
% is set by controls: 0 for no effect and ±100 for the full control effect.

Sequence of Cytochrome P450 2C19 (Homo sapiens) (P33261 whole entry, looked up): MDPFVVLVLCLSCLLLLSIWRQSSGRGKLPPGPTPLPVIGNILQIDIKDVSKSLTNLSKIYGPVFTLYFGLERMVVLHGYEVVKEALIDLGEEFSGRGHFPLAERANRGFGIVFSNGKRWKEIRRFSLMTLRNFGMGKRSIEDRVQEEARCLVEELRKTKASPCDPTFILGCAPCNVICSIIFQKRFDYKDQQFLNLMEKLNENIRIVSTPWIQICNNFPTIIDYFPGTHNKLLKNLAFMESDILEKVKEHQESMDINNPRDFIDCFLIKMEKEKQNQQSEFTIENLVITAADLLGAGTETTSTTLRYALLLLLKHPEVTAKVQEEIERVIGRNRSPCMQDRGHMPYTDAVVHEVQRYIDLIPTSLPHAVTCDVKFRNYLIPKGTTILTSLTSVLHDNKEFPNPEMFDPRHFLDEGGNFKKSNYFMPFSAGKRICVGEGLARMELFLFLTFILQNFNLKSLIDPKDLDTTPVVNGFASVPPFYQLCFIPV

This assay concerns the target Cytochrome P450 2C19 (Homo sapiens) (UniProt P33261). Kind of assay: Cytochrome panel assay with activity outcomes. The conditions noted are these: recombinant CYP, pro-luciferin dealkylation, luminescence, p450-cyp2c19; series mostly up to 57.1 µM.
As to `CN(CCO)c1cc(Sc2nc3ccccc3s2)c2nonc2c1[N+](=O)[O-]`, the concentration at half-maximal activity (AC50) is 11.2 µM (active).
Still for that read-out and setting: then `C[C@@H](Cc1cccc(C(F)(F)F)c1)NCCOC(=O)c1ccccc1`, with “inactive”.
The same measure, in the same setting: then `COc1ccc(C2(CNC(=O)/C=C/c3ccco3)CCCC2)cc1OC`, with 7.94 µM (active); and `CCCCN(C)Cc1c(C)[nH]c2ccc(Cl)cc2c1=O`, with “inactive”.
Still for that read-out and setting: then `CCOc1ccc(NC(=S)N(Cc2ccc(Cl)cc2)Cc2ccco2)cc1`, with 7.94 µM (active); and `COc1ccccc1CNc1ccnc(-c2ccoc2)n1`, with 7.94 µM (active); and `Cc1ccc(C2Nc3ccccc3C(=O)N2Cc2ccco2)cc1` (centres undefined), with 2.82 µM (active).
As for `O=C(c1ccncc1)N1CCC[C@@]2(CCN(c3ccccc3)C2)C1`, the AC50 entry is “inactive”.
On the same count and under the same terms, as for `CC(=O)NCCNc1nc(-c2ccccc2Cl)nc2ccccc12`, the figure is 3.98 µM (active); as for `Cc1nc2c(O)cccc2c(=O)[nH]1`, 0.398 µM (active); as for `CNC(=O)c1sc(SC)cc1-c1ccc(Cl)cc1`, 0.0562 µM (active).
On the same count and under the same terms, as for `CCNc1ncc2nc(-c3cccs3)c(=O)n(C[C@H]3CCCO3)c2n1`, the entry is “inactive”; as for `COC(=O)C/C=C\[C@@H](C)[C@@H](/C=N\O[C@@H](C)c1cc(-c2c(C)cc(C)cc2C)no1)NS(=O)(=O)c1ccc(C)cc1`, 3.16 µM (active); as for `O=C1C(=O)N(c2cccc(Cl)c2)C(c2ccccc2[N+](=O)[O-])/C1=C(\O)c1ccccc1` (centres undefined), 20 µM (active).
Same read-out and setting: as for `CN[C@H]1[C@@H](O[C@@H]2[C@H](O[C@@H]3[C@@H](O)[C@@H](O)[C@@H](N=C(N)N)[C@@H](O)[C@@H]3N=C(N)N)O[C@H](C)[C@@]2(O)C=O)O[C@@H](CO)[C@@H](O)[C@H]1O`, the entry is “inactive”.
On to `O=P(O)(O)O[C@@H]1O[C@H](CO)[C@@H](O)[C@H](O)[C@@H]1O`, for which the activity, negative = inhibition was 38.5% [at 11.4 µM].
In the case of `CCOc1cc(C2NN=C(c3ccccc3)S2)ccc1OCc1ccccc1Cl` (centres undefined), the AC50 was 5.01 µM (active).
On the same count and under the same terms, then `O=C(c1cc(C(F)(F)F)cc(C(F)(F)F)c1)N1CCC[C@@]2(CCN(c3ccncc3)C2)C1`, with “inactive”; and `c1csc(CNc2cc(-c3ccoc3)ncn2)c1`, with 10 µM (active); and `C/C=C\C[C@H](C)[C@H](O)[C@H]1C(=O)N[C@@H](CC)C(=O)N(C)CC(=O)N(C)[C@@H](CC(C)C)C(=O)N[C@@H](C(C)C)C(=O)N(C)[C@@H](CC(C)C)C(=O)N[C@@H](C)C(=O)N[C@@H](C)C(=O)N(C)[C@@H](CC(C)C)C(=O)N(C)[C@@H](CC(C)C)C(=O)N(C)[C@@H](C(C)C)C(=O)N1C`, with “inactive”.
Same read-out and setting: as for `Cc1cc(C)c(NC(=O)CS(=O)CC(=O)NCCCc2ccccc2)c(C)c1` (centres undefined), the entry is “inactive”; as for `CC1=CC(=O)N(c2cccc(C(F)(F)F)c2)C1c1ccc(Cl)cc1` (centres undefined), 2.24 µM (active); as for `O=c1c(-c2cccs2)nc2cncnc2n1-c1ccccc1`, 6.31 µM (active).
On to `C/C(CCN1CCCc2nc(C)c(C)cc21)=N\O[C@@H](C)CN1CCCCc2nc(C)c(C)cc21`, for which the activity, negative = inhibition is 9.26% [at 11.4 µM].
As for `CCOc1ccc(/C(O)=C2/C(=O)C(=O)N(CC3CCCO3)C2c2ccc(C)o2)cc1` (centres undefined), the AC50 entry is “inactive”.
With `CCCCC(C=O)NC(=O)C(CC(C)C)NC(=O)OCc1ccccc1` (centres undefined), the AC50 was 10 µM (active).
On to `Cc1nnc(NC(=O)c2cccc(NC(=O)C(C)C)c2)s1`, for which the AC50 result is “inactive”.
Regarding `O=c1c(-c2ccc(Cl)cc2)nc2cnc(N3CCOCC3)nc2n1C1CC1`, the AC50 result was “inactive”.
The same measure, in the same setting: then `Cn1cccc1C(=O)N1CCC2(CCCN(c3ccccc3)C2)CC1`, with 7.94 µM (active).
On to `CC12CC[C@@H]3c4ccc(OP(=O)(O)O)cc4CCC3C1CCC2=O` (some centres undefined), for which the activity, negative = inhibition is -12.5% [at 11.4 µM].
`CCC(CC)C(=O)c1c[nH]c(C(=O)NCCCN2CCOCC2)c1`: the AC50 entry is “inactive”.
Take `CCOC(=O)Cc1c(C)nc2c(C#N)c[nH]n2c1=O`: the AC50 result was “inactive”.
The same measure, in the same setting: as for `CCCCCCCCCCCCCCCCCC(=O)NC[C@@H](COP(=O)([O-])OCC[N+](C)(C)C)OCC`, the figure is 25.1 µM (active).
In the case of `O=C(O)c1ccc(/C=N\N=C2c3ccccc3-c3ccccc32)cc1`, the activity, negative = inhibition was 19.5% [at 11.4 µM].
Consider `COc1cccc(-c2cc(NCc3cccnc3)ncn2)c1`, for which the half-maximal activity concentration (AC50) was 10 µM (active).
`C/C(=N\NC(N)=S)c1ccc[nH]1`: the activity, negative = inhibition was 20.4% [at 11.4 µM].
As to `CCCn1nnnc1NC(=O)COc1ccc(Cl)cc1C`, the AC50 is 7.94 µM (active).
The same measure, in the same setting: as for `COCc1c(C(N)=O)nnn1-c1nonc1N`, the entry is “inactive”; as for `COc1ccc(CNC(=O)c2csc(Cc3ccc(Cl)cc3)n2)cc1`, 2.51 µM (active); as for `C[C@@H](Cc1ccccc1)Nc1ncnc2c1ncn2[C@@H]1O[C@@H](CO)[C@H](O)[C@@H]1O`, “inactive”.
For `Cc1cc2nc(CCN(C(=S)NCC(C)C)C3CCCC3)[nH]c2cc1C`, the AC50 is 2.24 µM (active).
Consider `Cc1cccc(-n2ncc3c(Nc4c(C)n(C)n(-c5ccccc5)c4=O)ncnc32)c1`, for which the AC50 result is “inactive”.
On the same count and under the same terms, as for `CN(C)C(=O)c1ccc(-c2cncnc2NCCc2cnc[nH]2)cc1`, the figure is 10 µM (active).
On the same count and under the same terms, as for `Cc1cccc(CNc2ccnc(-c3ccoc3)n2)c1`, the figure is 10 µM (active); as for `CCn1c2ccccc2c2cnc(N=CN(C)C)c(C#N)c21`, 28.2 µM (active); as for `c1cncc(CNc2cc(-c3ccoc3)ncn2)c1`, “inactive”.
On the same count and under the same terms, then `COc1ccccc1-c1c(C(F)(F)F)oc2cc(OC(=O)c3cccc([N+](=O)[O-])c3C)ccc2c1=O`, with 0.631 µM (active); and `CCOC(=O)c1cc(CC)sc1NC(=O)C(c1ccccc1)c1ccccc1`, with 8.91 µM (active); and `COCCNc1nc(-c2ccccc2CN(C)C)nc2ccccc12`, with “inactive”.
In the case of `O=c1c2ccccc2nc2n1CCc1c-2[nH]c2ccccc12`, the AC50 entry is “inactive”.
Same read-out and setting: as for `O=C(N/N=C/c1ccc(O)cc1)c1csc2ccccc12`, the figure is 14.1 µM (active).
Same read-out and setting: as for `N#CCCn1nnc2ccccc21`, the entry is “inactive”.
Turning to `COc1ccc(-c2cn3c(C)c(C(=O)NCCN4CCOCC4)sc3n2)cc1`, the AC50 result was “inactive”.
Still for that read-out and setting: then `COc1cccc(-c2cc(NCc3ccccc3OC)ncn2)c1`, with 7.94 µM (active); and `O=C(NNC(=S)Nc1ccccc1)c1ccco1`, with “inactive”; and `COc1ccccc1-c1cc(NCc2ccccc2)ncn1`, with 7.94 µM (active).
Still for that read-out and setting: as for `CCNS(=O)(=O)c1ccc(NC(=O)c2cc(C(F)(F)F)nn2C)cc1`, the entry is “inactive”.
In the case of `CCOC(=O)c1c(C)[nH]c(C)c1C(=O)COC(=O)c1ccc(S(=O)(=O)N(CC)CC)cc1`, the AC50 is 1.12 µM (active).
Turning to `Cc1cc2c(c(=O)o1)[C@H](O)[C@H]1O[C@@H]1C2=O`, the activity, negative = inhibition was -43.4% [at 11.4 µM].
In the case of `COc1ccc2[nH]cc(CCNc3ncncc3-c3cccc(NS(C)(=O)=O)c3)c2c1`, the half-maximal activity concentration (AC50) was 5.01 µM (active).
Still for that read-out and setting: then `CN(C)c1ccc(-c2nccc(NCc3cccs3)n2)cc1`, with 15.8 µM (active).
Same read-out and setting: then `Cc1ccc(OC[C@H](O)[C@H](C)NC(C)C)c2c1CCC2`, with “inactive”; and `COc1ccc(-c2nc3cnc(N4CCOCC4)nc3n(CCc3ccccc3)c2=O)cc1`, with “inactive”; and `c1cncc(CNc2ncnc3ccc(-c4ccoc4)cc23)c1`, with 0.0251 µM (active).
Still for that read-out and setting: as for `COc1ccc(Cl)cc1N=Nc1ncc[nH]1`, the entry is “inactive”; as for `CN1CCN(CCc2ccc(Cl)c(Cl)c2)CC1`, “inactive”.
As for `Nc1nonc1-n1nncc1-c1ccccc1`, the concentration at half-maximal activity (AC50) is 6.31 µM (active).
Same read-out and setting: then `Cn1cccc1/C=N/NC(=O)c1sc2ccccc2c1Cl`, with 7.94 µM (active); and `CNc1cc(-c2ccccc2C(F)(F)F)ncn1`, with “inactive”; and `CCOC(=O)NC(=O)CSc1nc2ccc(OCC)cc2[nH]1`, with 14.1 µM (active).
Regarding `COc1ccccc1CNc1ncnc2ccc(-c3ccc4c(c3)OCO4)cc12`, the concentration at half-maximal activity (AC50) is 3.16 µM (active).
For the compound `Nc1ccc(Nc2ccccc2)cc1`, the AC50 was 10 µM (active).
Same read-out and setting: then `CCCSc1nc(C)cc(C)c1S(=O)(=O)c1ccccc1C`, with 2.24 µM (active).
Same read-out and setting: then `N#Cc1c(SCC(N)=O)nsc1SCc1ccccc1Cl`, with 1.12 µM (active); and `CN(C)c1ncc2nc(-c3ccc(F)cc3)c(=O)n(Cc3cccs3)c2n1`, with “inactive”; and `O=[N+]([O-])c1ccc(N2CCCC2)cc1N1CCCC1`, with 4.47 µM (active).
Still for that read-out and setting: as for `COC(=O)CC1C(=O)NCCN1C(=O)Nc1ccc(Cl)cc1` (centres undefined), the entry is “inactive”; as for `COc1cccc(-c2cncnc2NCCc2c[nH]c3ccc(OC)cc23)c1`, 0.316 µM (active).
As for `O=C(O)CCN1C(=S)CSC1=S`, the activity, negative = inhibition was 27% [at 11.4 µM].
The same measure, in the same setting: as for `O=C1[C@H]2[C@H]3[C@H](O)[C@H](O)C/C(=N/OCc4ccccc4)[C@@H]3CC[C@@H]2C(=O)N1C[C@@H]1CCCO1`, the figure is -0.01% [at 11.4 µM].
Turning to `CCNC(=O)c1ccc(-n2nc(C(F)(F)F)c3c2CCCC3)cc1`, the AC50 was 5.62 µM (active).
The same measure, in the same setting: as for `CC(C)c1ccc(OCc2ccc(C(=O)N3CCN(c4ccccn4)CC3)cc2)cc1`, the figure is 11.2 µM (active).
Regarding `CN1CCN(c2ncc3nc(-c4cn(C)c5ccccc45)c(=O)n(C)c3n2)CC1`, the AC50 entry was “inactive”.
On the same count and under the same terms, then `O=C(Nc1ccnc(-c2cccnc2)n1)c1cccc(Cl)c1Cl`, with 2.82 µM (active); and `NC(=NCc1ccc(Cl)c(Cl)c1)NC(=O)c1nc(Cl)c(N)nc1N`, with “inactive”.
On the same count and under the same terms, then `Cc1cccc(C(=O)N/N=C/c2ccc(OCC(=O)N3CCCCC3)cc2)c1`, with “inactive”.
Same read-out and setting: then `Nc1nc(NCCc2ccc(O)cc2)nc2nc(-c3ccco3)nn12`, with “inactive”; and `COc1ccc(-c2nc3cnc(N(C)C)nc3n(Cc3cccs3)c2=O)cc1`, with “inactive”.
`CC(=O)Nc1ccc(NCN2C(=O)C3C4CCC(C4)C3C2=O)cc1` (centres undefined): the AC50 entry was “inactive”.
The same measure, in the same setting: then `COc1ccc(C2C(C#N)=C(N)Oc3n[nH]c(C)c32)cc1CN1CCN(c2ccc(F)cc2)CC1` (centres undefined), with 5.01 µM (active).
Still for that read-out and setting: as for `CN(C)CCOC(=O)[C@@H](c1ccccc1)C1(O)CCCC1`, the entry is “inactive”; as for `Cc1nc2cnc(Nc3ccccc3)nc2n(Cc2cccs2)c1=O`, “inactive”; as for `COC(=O)CSc1ccc(C#N)c(SCC(=O)OC)c1`, 11.2 µM (active).
Still for that read-out and setting: then `COc1cc(CNCc2cccs2)cc(Br)c1OC`, with 2.51 µM (active); and `COc1ccc(-c2csc(-n3ncc(-c4cccs4)c3N)n2)cc1`, with “inactive”; and `COc1cccc(CN2C(=O)N(C(C)C)C(N(O)C(=O)NC(C)C)C2(C)C)c1OC` (centres undefined), with 14.1 µM (active).
With `CCOC(=O)c1cc2sc(C)cc2n1CCCN1C(=O)c2ccccc2C1=O`, the half-maximal activity concentration (AC50) was 3.98 µM (active).
Same read-out and setting: as for `CC1CC(C)CN(CCCNC(=O)C2CCCN(c3nnc(N4CCCC4=O)s3)C2)C1` (centres undefined), the entry is “inactive”; as for `CS(=O)(=O)N1CCC[C@@]2(CCN(C(=O)Nc3ccccc3)C2)C1`, “inactive”.

In general, AC50 refers to the concentration at which the activity in the assay is half-maximal.
